Most compounds without a hit are left out; they make up all but 7.9% or so of the library.
MCF10A rerep: inducers of DNA re-replication in MCF 10A breast cells; MCF 10A DNA re-replication, Hoechst nuclear intensity, 48 h; Potency, µM (series often up to 46.1 µM), actives largely listed as activators; actives 2.9% (n = 350,000); AID 624296; note: nearly all actives have a fitted effect of over 50% in size
SW480 rerep: DNA re-replication induction in SW480 cells | actives 1.8% (n = 340,000) | AID 624297 | Potency, µM (highest dose often 46.1 µM), actives largely listed as activators | SW480 DNA re-replication, Hoechst DNA content imaging, 48 h; note: nearly all actives have a fitted effect of over 55% in size
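SW480 cells exposed to compounds for 48 hr at 37 C, 5% CO2, then Hoechst-stained 40 min. Nuclear DNA content imaged by fluorescence scanning (405 nm excitation, 500-530 nm emission); re-replication scored as increased high-intensity nuclei.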
HT1080 IDH1KD tx: toxicity to HT-1080 IDH1 knockdown cells (counter line); HT-1080 IDH1 knockdown viability, ATP luminescence, 48 h; Potency, µM (doses to about 46.1 µM), actives largely listed as cytotoxic; actives 2% (n = 360,000)
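CellTiter-Glo luminescence after 48 h compound exposure at 37 degrees C of IDH1-knockdown HT-1080 cells in 5% FBS RPMI. %Activity scaled between DMSO wells and cell-free media wells, with curves fitted and assigned curve classes.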
KB-V1 cytotox: kills drug-selected multidrug resistant KB-V1 cells | KB-V1 MDR cells viability, CellTiter-Glo, 72 h | Potency, µM (series often up to 46.1 µM), actives largely listed as cytotoxic | actives 3.4% (n = 400,000) | AID 1347076; note: nearly all actives have a fitted effect of over 60% in size
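KB-V1 MDR subline cells in DMEM (phenol-red free, 10% FBS) exposed to compounds in qHTS concentration series for 72 h at 37 degrees C. Viability read by CellTiter-Glo luminescence; concentration-effect curves fitted after normalization and correction.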
HT1080NT lethal: kills 2HG-producing HT-1080-NT fibrosarcoma cells; actives 1.6% (n = 360,000); AID 686970; Potency, µM (top dose mostly 46.1 µM), most hits filed as cytotoxic; HT-1080-NT fibrosarcoma viability, CellTiter-Glo ATP luminescence, 48 h;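 note: NT is the 2HG producing partner of a matched IDH1 knockdown line; nearly all actives have a fitted effect of over 55% in size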
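Toxicity toward the 2HG-producing NT line was scored as %Activity, normalised to DMSO and no-cell wells, from CellTiter-Glo luminescence after 48 hours' treatment.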
KB-3-1 cytotox: KB-3-1 parental cell cytotoxicity | actives 1.4% (n = 400,000) | KB-3-1 viability, CellTiter-Glo ATP luminescence, 72 h | AID 1347075 | Potency, µM (highest dose often 46.1 µM), usual class: cytotoxic; note: nearly all actives have a fitted effect of over 60% in size
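Using CellTiter-Glo luminescence, growth of non-resistant KB-3-1 adenocarcinoma cells is assessed 72 h after pin-tool compound addition at 37 °C. Normalized responses across the concentration series yield fitted curves.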
Numbers stand for hits; n = inactive; u = inconclusive; x = no result shown. Calls come from the whole dose curve; as a rule, active = well fitted curve in the direction sought with a large enough effect; inconclusive = small, poorly fitted or top-dose-only effect, or another doubt; inactive = no such curve, though single readings can be large; an effect the other way counts as inactive or inconclusive.

SMILES | MCF10A rerep | SW480 rerep | HT1080 IDH1KD tx | KB-V1 cytotox | HT1080NT lethal | KB-3-1 cytotox
CCCCCCCNC(=O)c1ccc(N2CCC3(CC2)OCCO3)c([N+](=O)[O-])c1 | n | n | n | 9.2µM | n | n
CC(C)(C)C1CCc2c(sc(NC(=O)c3ccc(Cl)cc3)c2C(=O)NCc2ccco2)C1 (stereo not given) | x | x | x | n | x | n
O=C(CCN1CCc2ccccc2C1)c1ccc2c(c1)OCCO2 | u | 16µM | n | u | n | u
CCCCC(CC)CCC(CC(C)C)OS(=O)(=O)O (stereo not given) | n | n | x | x | x | x
c1ccc(COc2cccc(-c3cc4nc(NCc5ccc6c(c5)OCO6)ccn4n3)c2)cc1 | x | x | n | n | n | u
COc1ccc(-c2csc(NC(=S)NC(=O)c3ccc4ccccc4c3)n2)cc1OC | u | 14.6µM | n | u | n | u
COCCNC(=O)Cn1c(-c2cccs2)cc2cc(Cl)ccc21 | x | x | x | n | x | n
COc1ccc(C(C(=O)NC(C)(C)C)n2c(COc3ccc(C)cc3)nc3ccccc32)cc1 (stereo not given) | x | x | u | u | u | n
COC(=O)c1ccc(Oc2nc(Nc3ccccc3)nc(N(C)C)n2)cc1 | u | n | n | 15µM | n | n
Cc1ccc2c(c1)C(c1ccccc1)N(C(=O)c1ccc(S(=O)(=O)N3CCCC3)cc1)CC(=O)N2 (stereo not given) | x | x | x | u | x | n
CCN1CCN(C(=O)C2CCN(Cc3nc(-c4cccc(Cl)c4)oc3C)CC2)CC1 | n | n | n | n | n | n
COc1ccc(CCNc2ncnc3c2oc2ccccc23)cc1OC | n | n | n | 2.59µM | 7.94µM | 9.2µM
C=CCn1c(=N)c(C#N)cc2c(=O)n3ccccc3nc21 | u | u | n | n | n | n
CCCc1nc2sc3c(N4CCC(C)CC4)ncnc3c2c2c1CCCC2 | x | x | x | n | x | n
Cc1cccc(NC(=S)NCC(C)CSc2ccc(Cl)cc2)c1 (stereo not given) | 18µM | u | u | u | u | u
O=C(CCCN1C(=O)/C(=C\c2cccc(Br)c2)SC1=S)Nc1cccnc1 | 8.2µM | n | 13µM | n | 16µM | n
O=C1CCC(/C=C/c2ccccc2)=NN1Cc1ccccc1Cl | n | n | n | n | n | n
Cc1ccc2c(CC(=O)N(Cc3cccc(Cl)c3)C3CCS(=O)(=O)C3)coc2c1 (stereo not given) | x | x | x | n | x | n
O=C(NC1CCCCCC1)C1CCN(C(=O)N2CCOc3ccc(Cl)cc32)CC1 | x | x | x | n | x | n
CCN(CC)C(=O)C1=C(C)N(CCCN2CCCC2=O)C(=O)C(CC(=O)NCc2cccs2)C1 (stereo not given) | x | x | n | n | n | n
CCN(CC)c1nc(Oc2ccc(C(=O)NN)cc2)nc(Oc2ccc(C(=O)NN)cc2)n1 | n | n | n | n | n | n
COc1ccc(COc2cc(-c3cccc(OC)c3)nc3ccc(NC(C)=O)cc23)cc1 | n | u | n | n | n | n
O=C(CCN1CCCCC1)c1ccc2c(c1)OCCO2 | n | u | 5.6µM | n | u | n
CCOC(=O)c1ccc(NC(=O)Nc2ccon2)cc1 | 1.3µM | u | 0.92µM | u | 0.58µM | 0.58µM
O=C(N/N=C/c1ccc(-c2ccc(Cl)c(C(=O)O)c2)o1)c1cc2c(ccc3ccccc32)o1 | 21µM | u | n | n | n | n
SMILES | MCF10A rerep | SW480 rerep | HT1080 IDH1KD tx | KB-V1 cytotox | HT1080NT lethal | KB-3-1 cytotox
O=C1N/C(=N\N=C\c2cccs2)SC1Cc1cccc(Cl)c1Cl (stereo not given) | 1.5µM | 7.3µM | 6.5µM | u | 4.6µM | 5.2µM
COc1cc2c(cc1NC(=O)CSc1nc3ccc(C)cc3[nH]1)oc1ccccc12 | 5.2µM | n | x | x | x | x
COc1cccc(CNC(=O)c2sc3nc4n(c(=O)c3c2C)CCC4)c1 | x | x | x | n | x | u
COc1ccc(CCN2C(=O)COc3ccccc3C2C(=O)NCc2ccccc2)cc1OC (stereo not given) | x | x | n | n | n | n
Cc1ccc(-c2nc(Nc3cccc(C)c3)sc2CC(=O)O)cc1 | 20.6µM | u | n | n | n | n
C[C@@H]1CCCCO[C@H](CN(C)Cc2ccc(C(F)(F)F)cc2)[C@@H](C)CN([C@H](C)CO)C(=O)c2cc(NS(=O)(=O)c3cn(C)cn3)ccc2O1 | x | x | n | u | n | n
O=C(Nc1ccccc1N1CCCCC1)c1ccc(-c2ccc(Cl)cc2)o1 | u | 2.9µM | 2.1µM | 21µM | 2.1µM | 8.2µM

Compound activity: PubChem, National Center for Advancing Translational Sciences (NCATS)
